KCNH2 3.1 block = inhibitors of human KCNH2 3.1 potassium channel isoform. U2OS KCNH2 3.1, thallium flux FluxOr; hits give low values. activity change, % (tested at about 1.8 µM). 0.95% of 340,000 active. AID 720553;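 active means maximum activity change below -70%; inconclusive means maximum activity change from -70% to -50%; inactive means maximum activity change above -50%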;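 further: thallium influx rate constant from kinetic fluorescence after stimulation buffer; on the % scale 0 is the no-effect control and ±100 the full control effect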
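FluxOr-based Tl+ influx in U2OS cells transduced with KCNH2 3.1 virus; rate constants normalized to DMSO controls.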
hERG WT inh = KCNH2 (human, wildtype) channel inhibition | Q12809 | U2OS, BacMam KCNH2, thallium flux FluxOr; hits give low values | activity change, % at 1.84 µM | 0.37% of 340,000 active | AID 720551;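 active means maximum activity change below -70%; inconclusive means maximum activity change between -70% and -50%; inactive means maximum activity change above -50%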; further: on the % scale 0 is the no-effect control and ±100 the full control effect
Target sequence (Q12809 whole entry, looked up): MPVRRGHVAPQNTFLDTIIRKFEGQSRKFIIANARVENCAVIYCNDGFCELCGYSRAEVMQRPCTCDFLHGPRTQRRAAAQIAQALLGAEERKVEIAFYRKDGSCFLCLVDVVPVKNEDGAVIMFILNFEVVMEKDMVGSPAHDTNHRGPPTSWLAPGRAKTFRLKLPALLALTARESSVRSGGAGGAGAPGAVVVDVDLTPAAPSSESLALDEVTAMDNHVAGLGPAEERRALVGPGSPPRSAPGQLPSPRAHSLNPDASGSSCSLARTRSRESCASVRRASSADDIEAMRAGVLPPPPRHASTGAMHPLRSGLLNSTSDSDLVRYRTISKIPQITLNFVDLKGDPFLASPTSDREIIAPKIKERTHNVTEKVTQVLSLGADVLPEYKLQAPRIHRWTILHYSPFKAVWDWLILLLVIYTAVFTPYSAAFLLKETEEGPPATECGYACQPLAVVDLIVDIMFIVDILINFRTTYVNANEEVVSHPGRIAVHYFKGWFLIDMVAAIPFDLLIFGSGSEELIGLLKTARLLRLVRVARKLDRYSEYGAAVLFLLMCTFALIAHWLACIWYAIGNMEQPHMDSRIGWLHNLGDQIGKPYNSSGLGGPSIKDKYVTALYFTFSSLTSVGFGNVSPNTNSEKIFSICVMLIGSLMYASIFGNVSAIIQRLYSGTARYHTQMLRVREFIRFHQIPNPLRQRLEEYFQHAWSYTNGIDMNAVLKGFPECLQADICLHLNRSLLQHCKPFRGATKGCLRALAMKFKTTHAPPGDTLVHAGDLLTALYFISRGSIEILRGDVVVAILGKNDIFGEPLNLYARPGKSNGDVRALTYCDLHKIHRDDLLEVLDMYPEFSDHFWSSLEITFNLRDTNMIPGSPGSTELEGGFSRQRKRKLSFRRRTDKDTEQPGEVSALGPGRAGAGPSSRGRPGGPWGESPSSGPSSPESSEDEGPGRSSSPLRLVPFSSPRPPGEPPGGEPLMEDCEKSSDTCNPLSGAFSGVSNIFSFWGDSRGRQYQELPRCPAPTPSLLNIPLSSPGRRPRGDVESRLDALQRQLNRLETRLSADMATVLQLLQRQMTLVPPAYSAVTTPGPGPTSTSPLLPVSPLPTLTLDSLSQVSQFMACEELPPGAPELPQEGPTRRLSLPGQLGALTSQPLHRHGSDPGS
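U2OS cells were transduced with wild-type KCNH2 virus (2.03 x 10^8 / mL) for 4 h at room temperature, then cultured overnight at 37 C. Thallium flux was read with FluxOr dye. Rate constants were normalized to DMSO controls.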
LDHA block = LDHA (human) enzyme inhibition. AID 1347041. 0.15% of 480,000 active. purified LDHA, NADH/diaphorase-resazurin fluorescence; hits give low values. P00338. activity change, % (values are at about 110 or 230 µM); in the data active means activity change below about -30%; inconclusive means mostly about -25% to -30%;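 further: plate controls were DMSO wells for no effect and wells without enzyme for full effect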
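Remaining NADH was detected by diaphorase (0.133 mg/mL) converting 37 µM resazurin to fluorescent resorufin, read at 0 and 20 minutes. The preceding 5-minute room-temperature reaction used 2 nM LDHA, 0.2 mM sodium pyruvate and 0.06 mM NADH at pH 7.4.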
BCR signal inh = inhibitors of chronic active B-cell receptor signaling. ABC-DLBCL IkBa-CBG/CBR reporter, luminescence ratio, 4 h. Potency, µM (series often up to 46.1 µM), without a hit: at the highest dose activity change, negative = inhibition, hits mostly inhibitors. 0.05% of 340,000 active; active means well fitted inhibition curve with a large enough effect in the signal ratio, with a control signal flat, not every such curve was filed as active; inconclusive means small, poorly fitted or top-dose-only effect, or effect the other way, or a change in a side signal; the % refers to the signal ratio;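 further: potency means the concentration at half of the fitted maximal effect; plate controls were basal doxycycline-induced cells for no effect and cells given 10 µM MG132 for full effect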
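Concentration-response series (up to 46 uM) were applied to TMD8 dual-reporter cells for 4 h at 37C with doxycycline. Green/red ratio, after filter-overlap correction, defined %Activity; red signal alone was normalised to basal cells and zero luminescence.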
12-LOX inh = ALOX12 (human) lipoxygenase inhibition | P18054 | purified 12hLO, xylenol orange hydroperoxide absorbance | Potency, µM (highest dose often 108 µM), without a hit: top-dose activity change, negative = inhibition, usual class: inhibitors | 1.1% of 580,000 active | AID 1671190; active means well fitted inhibition curve with a large enough effect; inconclusive means small, poorly fitted or top-dose-only effect, or another doubt; inactive means no such curve, though single readings can be large or run the other way; further: potency means the concentration at half of the fitted maximal effect; on the % scale 0 is the no-effect control and ±100 the full control effect
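Hydroperoxide product was detected by ferrous iron/xylenol orange as the 573 to 405 nm absorbance ratio. Arachidonic acid at 40 uM (final) was turned over for 30 min at room temperature by 150 nM human 12hLO, pH 7.0 Hepes buffer, after 15 min compound preincubation.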
ClpP mod = qHTS Assay for Activators of ClpP; 1.9% of 340,000 active; Potency, µM (series often up to 57.5 µM), for inactives: top-dose activity change, negative = active; purified B. subtilis ClpP, FRET peptide cleavage, 20 min; ATP-dependent Clp protease proteolytic subunit (Bacillus subtilis (strain 168)), P80244; active means well fitted falling curve with a large enough effect; inconclusive means small, poorly fitted or top-dose-only effect; inactive means no such curve, though single readings can be large or run the other way; further: potency means the concentration at half of the fitted maximal effect; the source files actives as falling curves though it sought activators and does not explain the sign; nearly all actives have a fitted effect of over 65% in size
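FRET quenching reversal measured ClpP activation: 10 microg/mL B. subtilis ClpP at pH 8 with the FRET-FV decapeptide, read at 430 nm after 320 nm excitation. The 20-min minus 0-min signal was scaled between DMSO/no-enzyme wells and ADEP (5.8 microM final).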
* hit, by the source's call; i = inactive; u = inconclusive; x = no result shown; [ ] = another dose, or the depositor's remark. In the library only some 3% were active in any assay of this set; here they are far more common.

SMILES	KCNH2 3.1 block	hERG WT inh	LDHA block	BCR signal inh	12-LOX inh	ClpP mod
CC[C@@]1(C(=O)OC)N[C@H](CN(C)C(=O)COC)[C@@H]2C(=O)N(C)C(=O)[C@@H]21	28	-1	1	1%	5µM*	2%
O=C(O)c1cc2ccccc2c2cc(Br)ccc12	0	-1	-9	6%	36%	0%
CC(=O)c1ccc(OCC(=O)Nc2ccc3oc(C)nc3c2)cc1	x	x	26	x	-3%	x
COc1cc(NC(=S)Nc2ncccc2C)cc(OC)c1OC	1	-9	1	1%	16µM*	-5%
CCOC(=O)C1(CCOc2ccccc2)CCN(Cc2cccs2)CC1	-86*	u	-3	2%	20%	x
CCCCNC(=O)c1c(O)c2cccc3c2n(c1=O)CCC3	-4	-1	1	17%	29%	11µM*
COc1ccc(CNS(=O)(=O)c2ccc3c(c2)N(C)CCS3)cc1	x	x	6	x	u	x
COc1cccc(CNC(=O)c2cc(-c3cccs3)nc3ccccc23)c1	x	x	-10	x	-17%	4%
COc1ccc(CNC(=O)COC(=O)c2cc(-c3ccc(Cl)s3)nc3ccccc23)cc1	-17	4	-1	20%	71%	25µM*
CC1CCN(C(=S)c2cn(Cc3cccc(F)c3)c3ccccc23)CC1	6	-9	-4	0%	45µM*	x
CC(C)C(=O)Nc1cccc(NC(=S)NC(=O)c2cccs2)c1	0	-3	-3	u	4%	0%
Cn1nc(C2CCN(C(=O)c3ccccc3)CC2)[nH]c1=O	x	x	x	x	38%[176 µM]	x
CC(Sc1nnc(N2CCOCC2)n1-c1cccc(F)c1)C(=O)c1ccc(Br)cc1 (stereo not drawn)	x	x	1	x	2%	x
COc1ccccc1-n1c(SCC(=O)NCC2CCCO2)nc2c([nH]c3ccccc32)c1=O (stereo not drawn)	4	1	-1	-1%	35µM*	-19%
COC(=O)c1ccccc1NC(=S)NC(=O)COc1ccccc1	8	5	0	-10%	0%	-1%
CC(C)C[C@@H](CN1CCCC1CN1C(=S)NC[C@@H]1Cc1ccccc1)N1C[C@H](Cc2ccc(O)cc2)N(CCc2ccccc2)C1=S (stereo partly drawn)	x	x	-4	x	u	-2%
CCCc1cc(=O)oc2c(C)c(OC(C)C(=O)NCCCn3ccnc3)ccc12 (stereo not drawn)	x	x	-33*	x	64%	x
Cc1ccc2cccc(NC(=O)c3ccc(-c4ccc(Br)cc4)o3)c2n1	x	x	-3	x	-4%	0%
CCNC(=O)COC(=O)c1c(C)c(CC)nc2ccccc12	x	x	8	x	-15%	x
Cc1cc(C)n2nc(SCC(=O)N(Cc3ccccc3)C3CCS(=O)(=O)C3)nc2n1 (stereo not drawn)	-1	2	-3	0%	-1%	x
COc1cccc(/C=N/NC(N)=S)c1OCc1ccccc1Cl	0	8	-9	-19%	28µM*	x
Cn1c(Cn2cccn2)nnc1C1CC(NC(=O)CN2CCCCCCC2)C1 (stereo not drawn)	x	x	x	x	1%	x
CCCCn1c(O)c(C2=Nc3ccccc3SC(c3ccc(O)cc3)C2)c(=O)[nH]c1=O (stereo not drawn)	x	x	-25	x	28µM*	x
CCn1c2ccccc2c2cc(/C=N/n3cn[nH]c3=S)ccc21	11	-6	-12	-7%	u	14%
O=C(Cc1ccccc1)NCc1cccs1	x	x	4	x	-22%	x
SMILES	KCNH2 3.1 block	hERG WT inh	LDHA block	BCR signal inh	12-LOX inh	ClpP mod
C[N+]1(CC(=O)OCCCC2CCCCC2)CCCC1	6	3	-5	0%	2%	x
COc1ccc(NC(=O)c2oc3ccccc3c2NC(=O)c2cc3ccccc3o2)c(OC)c1	x	x	-6	x	-20%	u
O=C(c1ccccc1)N1CCC(N2C(=O)C(OCC3CC3)C23CCCCC3)CC1 (stereo not drawn)	x	x	x	x	64%	x
CCCNC(=O)c1ccc(N2CCC3(CC2)CC(c2cccc(Br)c2)=NO3)c(NC(=O)c2ccc(Br)cc2)c1	-111*	-83*	-9	u	-15%	u
CCOc1ccc(NC(=S)Nc2cc(OC)c(Cl)cc2OC)cc1	-12	0	4	-2%	40µM*	1%
CC(C)NC(=O)COc1ccc2c(c1)C(=O)CC(C)(C)O2	-12	5	-7	7%	-1%	5%
OC(Cc1nc2ccccc2[nH]1)c1ccccc1Cl (stereo not drawn)	-74*	-10	-6	2%	1%[57.4 µM]	0%
CCN(C(=O)c1ccc(=O)n(C)n1)c1c(N)n(Cc2ccccc2)c(=O)[nH]c1=O	-92*	-1	1	1%	2%	-1%
Cc1cc([N+](=O)[O-])nn1CCCC(=O)Nc1sc2c(c1C(N)=O)CCCC2	-11	14	-7	-2%	45µM*	-10%
CCCCCCCOc1ccc(/C=C/c2ccc(CCCCCCC)cn2)cc1	x	x	6	x	43%	x
CCOc1cccc2sc(N(CCN(C)C)C(=O)c3cc4ccccc4cc3OC)nc12	-79*	-17	1	u	u	-7%
Cc1ccc(O)c(C(=O)/C=C/c2ccccc2Cl)c1	x	x	-6	x	25%	x
C=CCNc1oc(-c2ccc(OCC)cc2)nc1C#N	3	9	-2	-25%	11%	0.79µM*
O=C(CCN1CCN(c2cnccn2)CC1)Nc1ccccc1F	x	x	-1	x	-18%	x
CCc1c(C)n2nc(C)cc2[nH]c1=O	10	0	5	1%	-23%	13µM*
CN1CCc2c(sc(/N=C/c3cccs3)c2C(N)=O)C1	11	-2	6	0%	x	10µM*
Cc1nn(C)cc1/C=C(/C#N)C(N)=O	18	1	3	12%	-5%	16µM*
COc1cc(C2Nc3ccccc3C(=O)N2c2ccc(Cl)cc2)c(Cl)cc1OCC(=O)O (stereo not drawn)	-4	0	-3	u	1%	28µM*
CSc1ccc(CN2CCCC(CNC(=O)c3ccc(F)cc3)C2)cc1 (stereo not drawn)	-78*	0	-10	-6%	-2%	x
COc1ccccc1/C=C/C(=O)C(C#N)c1ccc(C(F)(F)F)cn1 (stereo not drawn)	x	x	-2	x	-9%	x
CC(C)(C)Cc1nnc(NC(=O)CSc2ccccc2)s1	3	-9	-3	u	18µM*	3%
COc1ccc(O)c(C(=O)c2cnn(C(=O)c3cccc(N(C)C)c3)c2)c1	-6	-8	5	0%	-8%	22µM*
COc1ccc(OC)c(C(c2nnnn2CCc2ccccc2)N2CCN(c3ccccc3)CC2)c1 (stereo not drawn)	-7	0	-6	u	0%	-4%

Assay outcomes: PubChem BioAssay, National Center for Advancing Translational Sciences (NCATS)
